Measured values from publication PMC7862700, “An all-to-all approach to the identification of sequence-specific readers for epigenetic DNA modifications on cytosine”.

Key:
Assay in all cases: DAPPL (digital affinity profiling via proximity ligation, sequencing); 10 mM Tris-HCl pH 7.5, 50 mM NaCl, 1 mM DTT, 4% glycerol, room temperature, 30 min; GST-TFs on glutathione beads, 16-mer random dsDNA library, 0.1% formaldehyde crosslink after washing; high values mean tight binding
Settings in all cases: protein: recombinant; tags: N-terminal GST; dsDNA, one strand shown
FLI1 = target: T1, FLI1 (Homo sapiens, UniProt Q01543 1-452)
T1 sequence: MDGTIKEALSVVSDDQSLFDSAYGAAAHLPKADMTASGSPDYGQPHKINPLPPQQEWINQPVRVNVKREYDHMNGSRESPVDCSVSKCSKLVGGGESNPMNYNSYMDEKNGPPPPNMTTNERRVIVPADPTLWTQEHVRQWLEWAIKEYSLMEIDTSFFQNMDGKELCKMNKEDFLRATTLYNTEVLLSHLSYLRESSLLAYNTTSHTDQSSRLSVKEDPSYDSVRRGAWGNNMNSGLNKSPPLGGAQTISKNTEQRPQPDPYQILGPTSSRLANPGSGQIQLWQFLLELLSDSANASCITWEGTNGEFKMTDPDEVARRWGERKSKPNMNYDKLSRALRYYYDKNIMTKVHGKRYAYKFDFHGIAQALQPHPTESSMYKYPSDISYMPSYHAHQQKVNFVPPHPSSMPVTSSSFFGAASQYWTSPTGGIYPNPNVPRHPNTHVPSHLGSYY
Summary of the method: (§1)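 Binding signal is defined as a hexamer's read frequency for one factor over its frequency for the tag-only sample. To obtain reads, GST-fused human transcription factors were expressed in yeast, captured on glutathione beads, barcoded with DNA and pooled with that sample. Pools met 200 nmole of a 16-mer random double-stranded DNA library in Tris/NaCl/DTT/glycerol buffer for 30 min at room temperature before washing, 0.1% formaldehyde crosslinking, proximity ligation (BsaI/T4 ligase, 1 h, 37 °C), PCR and Illumina NextSeq500 sequencing.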

ELK1 = target: T2, ELK1 (Homo sapiens, UniProt P19419 1-428)
T2 sequence: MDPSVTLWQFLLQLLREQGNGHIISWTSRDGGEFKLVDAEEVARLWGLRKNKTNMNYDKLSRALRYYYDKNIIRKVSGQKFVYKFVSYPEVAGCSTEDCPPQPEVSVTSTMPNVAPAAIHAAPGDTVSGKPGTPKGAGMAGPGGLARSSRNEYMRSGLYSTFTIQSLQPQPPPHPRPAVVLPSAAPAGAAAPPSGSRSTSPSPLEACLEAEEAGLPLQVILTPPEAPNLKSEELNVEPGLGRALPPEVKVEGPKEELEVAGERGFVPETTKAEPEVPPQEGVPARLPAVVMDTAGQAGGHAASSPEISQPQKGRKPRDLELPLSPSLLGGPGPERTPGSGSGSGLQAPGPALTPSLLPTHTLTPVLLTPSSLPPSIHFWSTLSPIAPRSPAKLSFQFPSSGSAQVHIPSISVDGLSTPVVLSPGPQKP
Summary of the method: as §1

GABPA = target: T3, GABPA (Homo sapiens, UniProt Q06546 1-454)
T3 sequence: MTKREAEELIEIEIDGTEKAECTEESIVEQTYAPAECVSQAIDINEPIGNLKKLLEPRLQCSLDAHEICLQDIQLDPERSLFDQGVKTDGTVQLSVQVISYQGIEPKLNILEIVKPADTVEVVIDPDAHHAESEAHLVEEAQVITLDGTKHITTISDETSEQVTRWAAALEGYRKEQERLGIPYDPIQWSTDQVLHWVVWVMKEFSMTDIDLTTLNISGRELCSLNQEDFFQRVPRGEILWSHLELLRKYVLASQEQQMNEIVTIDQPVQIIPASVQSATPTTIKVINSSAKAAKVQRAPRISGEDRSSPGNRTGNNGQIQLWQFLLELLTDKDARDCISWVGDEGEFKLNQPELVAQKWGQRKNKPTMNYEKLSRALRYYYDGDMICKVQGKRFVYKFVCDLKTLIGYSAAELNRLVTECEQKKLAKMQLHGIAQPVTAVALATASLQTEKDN
Summary of the method: as §1

ERG = target: T4, ERG (Homo sapiens, UniProt P11308 1-479)
T4 sequence: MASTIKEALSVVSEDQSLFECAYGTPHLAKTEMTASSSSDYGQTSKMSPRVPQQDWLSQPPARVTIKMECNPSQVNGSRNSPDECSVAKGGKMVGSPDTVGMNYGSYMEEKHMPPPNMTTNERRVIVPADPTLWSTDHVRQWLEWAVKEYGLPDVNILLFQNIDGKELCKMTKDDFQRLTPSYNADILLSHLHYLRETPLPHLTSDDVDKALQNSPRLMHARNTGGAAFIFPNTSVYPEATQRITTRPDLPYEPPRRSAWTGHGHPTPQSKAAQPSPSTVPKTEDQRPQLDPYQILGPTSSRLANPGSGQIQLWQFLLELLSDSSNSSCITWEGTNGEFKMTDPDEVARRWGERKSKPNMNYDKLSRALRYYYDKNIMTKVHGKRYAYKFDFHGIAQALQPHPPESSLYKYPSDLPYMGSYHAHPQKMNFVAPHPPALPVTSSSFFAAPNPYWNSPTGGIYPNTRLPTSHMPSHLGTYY
Summary of the method: as §1

ELF1 = ELF1 (Homo sapiens, UniProt P32519 1-619)
ELF1, sequence (P32519 whole entry): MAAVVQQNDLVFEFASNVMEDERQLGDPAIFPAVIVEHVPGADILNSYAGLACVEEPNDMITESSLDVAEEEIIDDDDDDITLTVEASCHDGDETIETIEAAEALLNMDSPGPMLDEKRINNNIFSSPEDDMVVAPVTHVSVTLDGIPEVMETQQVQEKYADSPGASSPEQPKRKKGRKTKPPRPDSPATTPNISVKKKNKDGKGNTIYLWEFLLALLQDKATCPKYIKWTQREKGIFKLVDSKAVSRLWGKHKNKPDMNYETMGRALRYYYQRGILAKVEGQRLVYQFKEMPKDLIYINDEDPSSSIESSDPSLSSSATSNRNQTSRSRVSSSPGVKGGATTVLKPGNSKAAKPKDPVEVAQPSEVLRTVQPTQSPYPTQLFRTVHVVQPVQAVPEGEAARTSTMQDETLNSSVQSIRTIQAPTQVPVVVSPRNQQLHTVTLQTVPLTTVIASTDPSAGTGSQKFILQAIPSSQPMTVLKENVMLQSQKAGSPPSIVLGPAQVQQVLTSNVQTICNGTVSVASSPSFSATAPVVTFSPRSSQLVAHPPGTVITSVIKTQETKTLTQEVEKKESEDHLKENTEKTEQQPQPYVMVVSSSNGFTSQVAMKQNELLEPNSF
Summary of the method: as §1

EHF = target: T5, EHF (Homo sapiens, UniProt Q9NZC4 1-300)
T5 sequence: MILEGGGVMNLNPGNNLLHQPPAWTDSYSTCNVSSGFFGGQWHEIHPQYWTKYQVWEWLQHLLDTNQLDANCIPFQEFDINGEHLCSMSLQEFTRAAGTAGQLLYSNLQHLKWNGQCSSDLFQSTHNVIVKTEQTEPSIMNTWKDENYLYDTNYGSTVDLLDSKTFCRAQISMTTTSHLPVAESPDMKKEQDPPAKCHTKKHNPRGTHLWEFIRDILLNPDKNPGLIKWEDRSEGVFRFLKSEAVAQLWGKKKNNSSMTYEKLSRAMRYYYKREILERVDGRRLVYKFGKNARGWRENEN
Summary of the method: as §1

SPI1 = SPI1 (Homo sapiens, UniProt P17947 1-270)
Summary of the method: as §1

SPIB = SPIB (Homo sapiens, UniProt Q01892 1-262)
SPIB, sequence (Q01892 whole entry): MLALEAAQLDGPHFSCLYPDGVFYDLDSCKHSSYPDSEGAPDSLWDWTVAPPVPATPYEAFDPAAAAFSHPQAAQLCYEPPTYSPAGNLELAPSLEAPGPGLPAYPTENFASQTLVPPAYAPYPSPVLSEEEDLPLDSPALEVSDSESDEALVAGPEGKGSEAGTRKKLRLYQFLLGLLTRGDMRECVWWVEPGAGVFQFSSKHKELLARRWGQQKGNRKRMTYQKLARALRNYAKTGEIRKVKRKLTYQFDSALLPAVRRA
Summary of the method: as §1

ELK3 = target: T6, ELK3 (Homo sapiens, UniProt P41970 1-407)
T6 sequence: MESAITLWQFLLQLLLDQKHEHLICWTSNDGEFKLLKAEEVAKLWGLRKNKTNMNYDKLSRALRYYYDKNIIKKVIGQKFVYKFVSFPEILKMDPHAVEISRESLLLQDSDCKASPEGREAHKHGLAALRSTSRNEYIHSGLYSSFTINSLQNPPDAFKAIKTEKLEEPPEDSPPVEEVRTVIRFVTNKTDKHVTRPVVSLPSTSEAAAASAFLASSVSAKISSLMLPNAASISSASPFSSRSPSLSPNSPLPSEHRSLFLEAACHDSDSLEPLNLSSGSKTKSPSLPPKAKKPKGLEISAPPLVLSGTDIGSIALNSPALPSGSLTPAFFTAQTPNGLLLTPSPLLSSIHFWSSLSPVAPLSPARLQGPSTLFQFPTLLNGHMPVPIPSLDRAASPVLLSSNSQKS
Summary of the method: as §1

With GTTTCG the binding signal (FLI1) was 1.28 fold enrichment (6-mer frequency, TF over GST control), the binding signal (ELK1) was 1.22 fold enrichment (6-mer frequency, TF over GST control) and the binding signal (GABPA) was 1.22 fold enrichment (6-mer frequency, TF over GST control). For the same sequence, the binding signal (ERG) was 1.25 fold enrichment (6-mer frequency, TF over GST control), the binding signal (ELF1) was 1.27 fold enrichment (6-mer frequency, TF over GST control) and the binding signal (EHF) was 1.33 fold enrichment (6-mer frequency, TF over GST control). The binding signal (SPI1) was 1.25 fold enrichment (6-mer frequency, TF over GST control), the binding signal (SPIB) was 1.23 fold enrichment (6-mer frequency, TF over GST control) and the binding signal (ELK3) was 1.15 fold enrichment (6-mer frequency, TF over GST control).
